Source: PubChem (Sanford-Burnham Center for Chemical Genomics)
CYP2C9 inhib: inhibitors of human CYP2C9. actives 20% (n = 96,000). CYP2C9 Supersomes, luciferin-H conversion, luminescence. P11712. inhibition, % at 5 µM;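 active = blocking of liver enzyme CYP2C9 beyond about 50% at 5 µM, limit read from the data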
CYP2C9 act: activators of human CYP2C9 | P11712 | recombinant CYP2C9, luciferin-H conversion, luminescence; active compounds read high; factor 1 = untreated enzyme, 0 = blocked | activation factor at 5 µM | actives 1.4% (n = 96,000) | AID 1024;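 active = activation factor of 2 or more for CYP2C9 at a 5 µM dose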;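 also: 0 = sulfaphenazole-blocked wells and 1 = vehicle-only wells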
PLAP activator: human PLAP activation; P05187; purified PLAP enzyme, luminescent substrate read-out; active compounds read high; activation fold at 20 µM; actives 1.2% (n = 96,000); AID 696; in the data active = activation fold above about 2
Target sequence (P05187 whole entry, looked up): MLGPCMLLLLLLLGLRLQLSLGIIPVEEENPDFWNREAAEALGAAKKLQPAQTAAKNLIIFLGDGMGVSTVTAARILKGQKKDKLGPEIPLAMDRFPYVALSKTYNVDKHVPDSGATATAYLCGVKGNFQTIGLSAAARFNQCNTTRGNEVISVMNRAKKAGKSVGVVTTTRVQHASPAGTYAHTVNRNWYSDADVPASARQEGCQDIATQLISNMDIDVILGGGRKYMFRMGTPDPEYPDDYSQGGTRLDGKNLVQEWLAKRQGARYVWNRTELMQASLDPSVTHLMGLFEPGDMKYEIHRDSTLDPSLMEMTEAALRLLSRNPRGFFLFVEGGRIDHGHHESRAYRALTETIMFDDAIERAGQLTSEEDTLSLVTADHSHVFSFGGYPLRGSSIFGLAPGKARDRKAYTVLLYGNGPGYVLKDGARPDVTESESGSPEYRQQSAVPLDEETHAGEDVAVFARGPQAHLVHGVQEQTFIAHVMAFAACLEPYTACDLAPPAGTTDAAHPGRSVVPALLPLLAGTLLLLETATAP
CYP2C19 inhib: human CYP2C19 inhibition; AID 778; P33261; CYP2C19 Supersomes, luciferin-H EGE luminescence, 30 min; inhibition, % at 5 µM; actives 21% (n = 96,000);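 active = CYP2C19 inhibition above a set limit at 5 µM in the primary screen, cut at about 50% in these data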;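 also: plate controls were negative control wells for no effect and 2.5 mM tranylcypromine positive control for full effect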
CYP2C19 activ: activators of human cytochrome P450 2C19; activation factor at 5 µM; recombinant CYP2C19, luciferin-H EGE luminescence; active compounds read high; 0 = fully inhibited enzyme, 1 = untreated enzyme; P33261; 96,000 tested, under 10 active;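 active = activation factor of at least 2 at 5 µM in the primary screen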;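 also: 0 = wells with 2.5 mM tranylcypromine and 1 = vehicle-only wells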
The depositor's hits bear a star. Rows were chosen to be rich in hits. Some 31% of all compounds tested hit in one or more screens of this group.

SMILES	CYP2C9 inhib	CYP2C9 act	PLAP activator	CYP2C19 inhib	CYP2C19 activ
O=C1c2ccccc2C(Nc2ccc(S(=O)(=O)N3CCCCCC3)cc2)N1Cc1ccco1 (configuration not stated)	97*	0	1.4	36	0.6
COc1cc(OC)cc(C(=O)NCCNC(=O)c2ccccc2)c1	46	0.5	0.9	53*	0.5
COC(=O)C(CC(C)C)NC(=O)c1ccc(F)cc1 (configuration not stated)	3	1	0.9	15	0.8
CCC(C)NCCOCCOc1ccccc1-c1ccccc1 (configuration not stated)	-9	1.1	1.3	35	0.6
CCn1c(N2CCN(C(=S)NCC(C)C)CC2)nc2ccccc21	-6	1.1	0.9	28	0.7
O=C(Nc1ccon1)c1cc2ccccc2oc1=O	4	1	1.1	-11	1.1
Cc1cccn2c(=O)c(C=O)c(N3CCCCCC3)nc12	22	0.8	0.9	49	0.5
CCOc1ccc(S(=O)(=O)N(C)c2ccc(OCC(=O)NCc3ccco3)cc2)cc1	100*	0	1.3	86*	0.1
CCC(=O)Nc1ccc2c(c1)ncn2-c1ccccc1	11	0.9	0.9	5	1
CSc1cccc(NS(=O)(=O)c2cccs2)c1	14	0.9	0.9	32	0.7
CCCS(=O)(=O)N1CCC(C(=O)NCc2ccccc2Cl)CC1	-60	1.6	0.9	-2	1
O=C(COc1ccc(S(=O)(=O)N2CCCC2)cc1Cl)Nc1ccc2c(c1)OCO2	-8	1.1	0.9	6	0.9
Cc1csc(NC(=O)c2cccc(C)c2C)n1	0	1	1	-9	1.1
CCOc1ccc(N(C(C)C(=O)NCc2ccco2)S(C)(=O)=O)cc1 (configuration not stated)	54*	0.5	2*	78*	0.2
CCCSC1=C(C#N)C(c2ccccc2OCC)CC(=O)N1 (configuration not stated)	23	0.8	0.8	47	0.5
OCCNc1cc(-n2nc(-c3ccccc3)cc2-c2ccccc2)ncn1	32	0.7	1.4	34	0.7
COc1ccc(S(=O)(=O)NC(C)C(=O)Nc2cccc(C(C)=O)c2)cc1 (configuration not stated)	64*	0.4	1	42	0.6
Cc1cc(Oc2ccccc2)nc(SCC(=O)Nc2ccc(Cl)cc2Cl)n1	93*	0.1	0.9	99*	0
COc1ccc(C(=O)C2CCCCC2=O)cc1 (configuration not stated)	3	1	1	10	0.9
O=C(Nc1ccccc1)N(O)c1ccc(Cl)cc1	61*	0.4	1	80*	0.2
Cc1nn(C)c(C)c1C(=O)NN	11	0.9	0.8	2	1
CCOc1ccccc1C(=O)NCCCN1CCN(CCCNC(=O)c2ccccc2OCC)CC1	-19	1.2	1.8	-4	1
CCN1C(=O)/C(=C\N2CCCCCC2)SC1=S	14	0.9	1	56*	0.4
O=C(Nc1ccn(Cc2ccccc2F)n1)c1ccc(COc2ccc(Br)cc2)cc1	9	0.9	1	9	0.9
c1cnc(NC2CCCCCC2)nc1	-9	1.1	0.9	-15	1.1
SMILES	CYP2C9 inhib	CYP2C9 act	PLAP activator	CYP2C19 inhib	CYP2C19 activ
Cc1cc(C)n2c(SCc3ccccc3Cl)nnc2n1	-178	2.8*	0.8	37	0.6
O=C(O)c1cccc2c1C(=O)N(Cc1ccncc1)C2	6	0.9	1	-2	1
CCn1c(COc2ccccc2)nnc1SCC(=O)Nc1cc(OC)ccc1OC	-74	1.7	1.2	28	0.7
N#Cc1cccc(-n2c(-c3ccccc3)nnc2-c2ccccc2)c1C#N	89*	0.1	0.8	89*	0.1
O=C(NCc1ccco1)c1cnn2c(C(F)(F)F)cc(-c3ccccc3)nc12	42	0.6	1.1	1	1
CC(NC(=O)C(Cc1ccccc1)NC(=O)c1ccccc1)C(=O)O (configuration not stated)	10	0.9	1	-3	1
Cc1ccc(S(=O)(=O)N2CCCC2C(=O)Oc2ccccc2)cc1 (configuration not stated)	-10	1.1	1.4	75*	0.2
CCOC(=O)C1=C(N)OC2=C(C(=O)CC(C)(C)C2)C1c1cccnc1 (configuration not stated)	71*	0.3	0.9	76*	0.2
Cc1c(C(=O)NCc2ccccc2)oc2ccc(S(=O)(=O)N3CCC4(CC3)OCCO4)cc12	55*	0.5	1.5	30	0.7
COc1ccc(NC(=O)Cc2nnc(SCC(=O)Nc3cc(C)ccc3OC)n2C)cc1	-16	1.2	1.1	95*	0.1
CSC(=NC#N)N1CCN(c2ccccc2)CC1	-4	1	1	51*	0.5
CCc1cc(=O)oc2cc(C)cc(O)c12	-166	2.7*	0.9	21	0.8
Cc1nc2nc[nH]n2c(=O)c1NC(=O)c1c(-c2ccccc2Cl)noc1C	39	0.6	1	5	1
O=C(Nc1cc(C(F)(F)F)ccc1N1CCOCC1)c1c(F)c(F)c(F)c(F)c1F	-1	1	0.9	2	1
c1cc(-c2nnc(-c3ccncc3)o2)ccn1	12	0.9	0.9	66*	0.3
CC1CCCCN1C(=S)NCCc1ccccc1 (configuration not stated)	27	0.7	1	96*	0
Cn1c(=O)[nH]c(=O)c2c1nc(N1CCCCC1)n2CCOc1ccccc1	8	0.9	1.3	30	0.7
Cc1onc(-c2ccccc2Cl)c1C(=O)N1C=CC(C(F)(F)Cl)=NCC1	32	0.7	0.9	56*	0.4
Cc1ccccc1-n1ncc2c(SCC(=O)N3c4ccccc4CC3C)ncnc21 (configuration not stated)	62*	0.4	1.1	34	0.7
COc1ccc(C)cc1S(=O)(=O)N(C)CC(=O)Nc1ccc2c(c1)OCCO2	83*	0.2	0.8	39	0.6
COc1ccc(C2C(C(=O)NC(C)C)c3ccccc3C(=O)N2C)cc1OC (configuration not stated)	-9	1.1	1.2	-16	1.2
CC(C)C(OC(=O)CN1C(=O)COc2ccccc21)C(=O)NC1CCCC1 (configuration not stated)	24	0.8	1	18	0.8
Cc1ccc(S(=O)(=O)NNc2nc3ccccc3nc2C(F)(F)F)cc1	50*	0.5	1.8	67*	0.3
CCCc1nc2ccc(NC(=O)c3ccco3)cc2c(=O)n1Cc1ccc(Cl)cc1	4	1	1	12	0.9
